Results: PubChem BioAssay (NCATS)
Records with an inconclusive call do not appear. A call without a number means that no potency is given here. The source made the active and inactive calls. Calls follow the shape of the dose curve; as a rule, active = well fitted inhibition curve with a large enough effect; inconclusive = small, poorly fitted or top-dose-only effect; inactive = no such curve, though single readings can be large or run the other way.

test system: Zika virus NS2B-NS3 protease (unlinked complex); assay: Primary screen GU Rhodamine qHTS for Zika virus inhibitors: Unlinked NS2B-NS3 protease assay (AID 1347159); details: Recombinant ZIKV NS2B-NS3 protease, Rhodamine110 substrate fluorescence; series mostly up to 107 µM; also: nearly all actives have a fitted effect of over 60% in size
In short: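 Percent inhibition derives from the 15-min fluorescence change (ex 480, em 540 nm), normalized to no-enzyme and no-inhibitor wells. Reactions contained 25 nM NS2B-NS3 complex and 1.5 microM substrate in 10 mM Tris-HCl pH 8.0.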
Potency is read from the fitted curve at half-maximal effect.

Row | Compound | Potency
1 | OCC(CO[C@@H]1O[C@H](CO)[C@@H](O)[C@H](O)[C@H]1O)c1ccc2c(c1)OCO2 (stereo partly drawn) | inactive
2 | CC(C)(C)C(=O)CN1C(=O)[C@H](NC(=O)Nc2cccc(C(=O)O)c2)CN(C2CCCCC2)c2ccccc21 | 10 µM (active)
3 | CC(=O)O[C@@H]1[C@@H](CO)O[C@@](CO)(O[C@H]2O[C@H](COC(=O)/C=C/c3ccccc3)[C@@H](O)[C@H](O)[C@H]2O)[C@H]1O | inactive
4 | Cn1nc(C(C)(C)C)cc1C(=O)NC(Cc1cccc(Cl)c1)C(=O)NCC#N (stereo not drawn) | inactive
5 | CCc1cc(CN2CC(C(=O)O)C2)sc1-c1noc(-c2ccc(Oc3ccccc3)cc2)n1 | 3.98 µM (active)
6 | O=C(O)c1ccccc1NC(=O)N1CCC(c2ccccc2C(F)(F)F)CC1 | 22.4 µM (active)
7 | C/C1=C\CCC(C)CCO[C@@H]2O[C@H](CO[C@@H]3OC[C@H](O)[C@H](O)[C@H]3OC1=O)[C@@H](O)[C@H](O)[C@H]2O (stereo partly drawn) | 31.6 µM (active)
8 | OC[C@H]1O[C@@H](O[C@H]2[C@H](OCc3ccccc3)O[C@H](CO[C@@H]3OC[C@@H](O)[C@H](O)[C@H]3O)[C@@H](O)[C@@H]2O)[C@H](O)[C@@H](O)[C@@H]1O | inactive
9 | CC(C)C(N)C(=O)OCCOCn1cnc2c(=O)[nH]c(N)nc21 (stereo not drawn) | inactive
10 | CC(=O)c1ccc(O[C@@H]2O[C@H](CO)[C@@H](O)[C@H](O)[C@H]2O)cc1 | inactive
11 | CC(C)N(CCCCOCC(=O)NS(C)(=O)=O)c1cnc(-c2ccccc2)c(-c2ccccc2)n1 | 7.94 µM (active)
12 | COc1ccc(CCO[C@@H]2CCCC[C@H]2N2CC[C@@H](O)C2)cc1OC | inactive
13 | CC(=O)OCC1(O)CCC2C(COC3OC(CO)C(O)C(O)C3OC(=O)/C=C/c3ccc(O)cc3)=COC(OC(=O)CC(C)C)C21 (stereo not drawn) | inactive
14 | C/C(=C\C=C\C(C)C1CCC2(C)C3CCC4C(C)(C)C(=O)CCC45CC35CCC12C)C(=O)O (stereo not drawn) | 4.47 µM (active)
15 | Cc1ccc(C(=O)Nc2noc3ccccc23)cc1 | inactive
16 | C=C[C@H]1[C@H](O[C@@H]2O[C@H](CO)[C@@H](O)[C@H](O)[C@H]2O)OC=C(C(=O)OC)[C@H]1C[C@@H]1c2cc(O)c(O)cc2CCN1C(C)=O | inactive
17 | COC(=O)C[C@H]1C(C)(C)[C@H](OC(C)=O)C2CC3=C4CC(=O)O[C@@H](c5ccoc5)[C@]4(C)CCC3[C@@]1(C)C2=O (stereo partly drawn) | inactive
18 | C=C1[C@H](OC(C)=O)[C@H]2[C@@H](OC(C)=O)[C@](C)(OC(C)=O)C[C@]2(OC(C)=O)C(=O)[C@H](C)/C=C/C(C)(C)C(=O)[C@H](OC(=O)C(C)CC)[C@H]1OC(C)=O (stereo partly drawn) | inactive
19 | CC(C)=CCC[C@](C)(O[C@@H]1O[C@H](CO)[C@@H](O)[C@H](O)[C@H]1O)[C@H]1CC[C@]2(C)[C@@H]1[C@H](O)CC1[C@@]3(C)CC[C@H](O)C(C)(C)C3[C@@H](O[C@@H]3O[C@H](CO)[C@@H](O)[C@H](O)[C@H]3O)C[C@]12C (stereo partly drawn) | inactive
20 | CC(c1ncncc1F)C(O)(Cn1cncn1)c1ccc(F)cc1F (stereo not drawn) | inactive
21 | CC(=O)c1c(O)cc(O[C@@H]2O[C@H](CO)[C@@H](O)[C@H](O)[C@H]2O)cc1O | 31.6 µM (active)
22 | CCCCc1nc2cc(/C=C/C(=O)NO)ccc2n1CCN(CC)CC | inactive
23 | COc1ccc(C(=O)Nc2ncc(-c3ccc(C(=O)O)cc3)s2)cc1 | 28.2 µM (active)
24 | O=C1NC(Cc2c[nH]c3ccccc23)C(=O)NC1Cc1c[nH]c2ccccc12 (stereo not drawn) | inactive
25 | C=C1C(=O)OC2CC3(C)C(CC12)C(C)=CC(O)C3OC(C)=O (stereo not drawn) | 25.1 µM (active)
26 | COC1C(=O)CCC2(CO2)C1(O)C1(C)OC1CC=C(C)C (stereo not drawn) | 44.7 µM (active)
27 | O=C(O)CC1CCC(c2ccc(-c3ccc4nc(C(=O)NCc5ccc(OC(F)(F)F)cc5)cn4c3)cc2)CC1 (stereo not drawn) | 2.51 µM (active)
28 | C=C1CCC2C(C)(C)C(O)CCC2(C)C1CCC(C)CCO (stereo not drawn) | 7.08 µM (active)
